This test has as its target furin, P09958. Briefly: furin cleavage Z-score vs untreated control; higher = more cleavage, active = 3.5 or more, inactive = 1 or less, 8 variable residues between constant flanks. The procedure, abridged: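 Reactions of 0.01 ml ran for 7.5, 15 or 30 min in 50 mM HEPES pH 7.5 with CaCl2 and NaCl, at 1:10 enzyme:substrate. In them, purified furin acted on bead-held 8-mer peptides fused to a cDNA oligonucleotide. The cleavage Z-score was obtained by lowess-adjusting log sequencing counts of released DNA against furin-free reactions and scaling by median absolute deviation.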

This is one part of the list. The hit rate among all sequences tested is not known here.

furin, P09958, sequence (P09958 whole entry, the tested form may be a part): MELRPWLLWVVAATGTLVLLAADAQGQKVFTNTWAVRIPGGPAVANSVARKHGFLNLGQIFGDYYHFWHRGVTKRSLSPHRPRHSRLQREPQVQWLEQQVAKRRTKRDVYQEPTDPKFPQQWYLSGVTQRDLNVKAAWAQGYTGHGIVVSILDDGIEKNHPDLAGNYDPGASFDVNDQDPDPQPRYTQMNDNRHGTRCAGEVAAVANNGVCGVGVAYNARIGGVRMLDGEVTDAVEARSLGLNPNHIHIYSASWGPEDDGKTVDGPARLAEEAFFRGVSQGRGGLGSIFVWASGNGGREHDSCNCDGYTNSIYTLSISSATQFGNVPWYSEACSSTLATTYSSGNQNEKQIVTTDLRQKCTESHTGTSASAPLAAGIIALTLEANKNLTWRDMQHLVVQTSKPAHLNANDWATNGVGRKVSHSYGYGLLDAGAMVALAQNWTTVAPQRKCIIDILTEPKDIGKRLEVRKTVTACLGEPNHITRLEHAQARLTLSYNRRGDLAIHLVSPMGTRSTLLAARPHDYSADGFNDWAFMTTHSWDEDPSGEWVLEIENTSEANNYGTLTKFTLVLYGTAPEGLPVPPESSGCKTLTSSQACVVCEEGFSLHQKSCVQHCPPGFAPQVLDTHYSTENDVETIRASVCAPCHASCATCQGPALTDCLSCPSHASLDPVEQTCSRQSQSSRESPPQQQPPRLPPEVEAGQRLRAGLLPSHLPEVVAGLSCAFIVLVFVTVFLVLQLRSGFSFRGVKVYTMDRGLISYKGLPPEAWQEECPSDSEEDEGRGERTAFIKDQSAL

B1: HC935 (peptide)
chain: CAPVCQDHLEAGNASASA
On to B1, for which the “furin cleavage Z-score” value (7.5 min) is -0.428 (inactive), the “furin cleavage Z-score” value (15 min) is -0.153 (inactive) and the “furin cleavage Z-score” value (30 min) is -0.41 (inactive).

B2: HC285 (peptide)
chain: CARDGKLPATAGNASASA
On to B2, for which the “furin cleavage Z-score” value runs as follows: (7.5 min) 1.05; (15 min) 2.03; (30 min) 0.856 (inactive).

B3: HC64 (peptide)
chain: CATTPCLGSWAGNASASA
B3: the “furin cleavage Z-score” value is, setting by setting: (7.5 min) 0.626 (inactive); (15 min) 0.544 (inactive); (30 min) 0.646 (inactive).

B4: HC1087 (peptide)
chain: CAAGYGAGVAAGNASASA
For B4, the “furin cleavage Z-score” value was 1.51 (7.5 min), -1.39 (inactive) (15 min) and -0.133 (inactive) (30 min).

B5: FS-1922 (peptide)
chain: CARRRRERDDAGNASASA
Regarding B5, the “furin cleavage Z-score” value is 7.16 (active) (7.5 min), 10.1 (active) (15 min) and 7.38 (active) (30 min).

B6: FS-2789 (peptide)
chain: CARRRRGLECAGNASASA
Consider B6, for which the “furin cleavage Z-score” value (7.5 min) was 6.18 (active), the “furin cleavage Z-score” value (15 min) was 4.95 (active) and the “furin cleavage Z-score” value (30 min) was 7.29 (active).

B7: FS-1268 (peptide)
chain: CARRRRERRDAGNASASA
Consider B7, for which the “furin cleavage Z-score” value was 14.1 (active) (7.5 min), 12.4 (active) (15 min) and 10.4 (active) (30 min).

B8: FS-92 (peptide)
chain: CASMPRERRDAGNASASA
For the sequence B8, the “furin cleavage Z-score” value is, setting by setting: (7.5 min) 10.3 (active); (15 min) 12.9 (active); (30 min) 9.32 (active).

B9: FS-2081 (peptide)
chain: CARRRRSGADAGNASASA
With B9, the “furin cleavage Z-score” value is, setting by setting: (7.5 min) 1.69; (15 min) 0.662 (inactive); (30 min) 0.709 (inactive).

B10: HC745 (peptide)
chain: CALLCPAGHAAGNASASA
Consider B10, for which the “furin cleavage Z-score” value reads like this: (7.5 min) 0.399 (inactive); (15 min) 0.942 (inactive); (30 min) -0.0279 (inactive).

B11: HC1019 (peptide)
chain: CAYIEQGMMLAGNASASA
As to B11, the “furin cleavage Z-score” value by setting is: (7.5 min) -1.18 (inactive); (15 min) -0.261 (inactive); (30 min) -0.872 (inactive).

B12: HC1898 (peptide)
chain: CATTPCSTSWAGNASASA
As for B12, the “furin cleavage Z-score” value reads like this: (7.5 min) 0.261 (inactive); (15 min) 0.66 (inactive); (30 min) -0.516 (inactive).

B13: HC2030 (peptide)
chain: CAVVVCSMSYAGNASASA
With B13, the “furin cleavage Z-score” value is 0.0385 (inactive) (7.5 min), -1.4 (inactive) (15 min) and 0.392 (inactive) (30 min).

B14: HC29 (peptide)
chain: CAMEECHQHLAGNASASA
With B14, the “furin cleavage Z-score” value is 0.383 (inactive) (7.5 min), 1.55 (15 min) and 2.41 (30 min).

B15: HC1213 (peptide)
chain: CAMTTDNLKCAGNASASA
As for B15, the “furin cleavage Z-score” value reads like this: (7.5 min) -0.575 (inactive); (15 min) -0.0624 (inactive); (30 min) 0.0584 (inactive).

B16: FS-584 (peptide)
chain: CACSHRERRDAGNASASA
With B16, the “furin cleavage Z-score” value runs as follows: (7.5 min) 6.92 (active); (15 min) 7.04 (active); (30 min) 8.38 (active).

B17: FS-1317 (peptide)
chain: CADWLRQRRTAGNASASA
In the case of B17, the “furin cleavage Z-score” value (7.5 min) is -0.575 (inactive), the “furin cleavage Z-score” value (15 min) was 1.58 and the “furin cleavage Z-score” value (30 min) stood at 1.74.

B18: FS-2786 (peptide)
chain: CARRRRFVPVAGNASASA
As to B18, the “furin cleavage Z-score” value is 2.12 (7.5 min), 4.63 (active) (15 min) and 5.2 (active) (30 min).

B19: FS-95 (peptide)
chain: CASVDRWRRTAGNASASA
For B19, the “furin cleavage Z-score” value was 3.08 (7.5 min), 4.75 (active) (15 min) and 4.05 (active) (30 min).

B20: FS-375 (peptide)
chain: CARRRRERRTAGNASASA
Take B20: the “furin cleavage Z-score” value runs as follows: (7.5 min) 10.4 (active); (15 min) 11 (active); (30 min) 9 (active).

B21: FS-1784 (peptide)
chain: CARRRRFPFVAGNASASA
B21: the “furin cleavage Z-score” value reads like this: (7.5 min) 0.483 (inactive); (15 min) 0.473 (inactive); (30 min) 1.3.

B22: HC724 (peptide)
chain: CASSDLYLVTAGNASASA
Turning to B22, the “furin cleavage Z-score” value (7.5 min) was -0.584 (inactive), the “furin cleavage Z-score” value (15 min) is -0.169 (inactive) and the “furin cleavage Z-score” value (30 min) was -0.884 (inactive).

B23: FS-2596 (peptide)
chain: CARRRRAVPVAGNASASA
Turning to B23, the “furin cleavage Z-score” value is 0.0891 (inactive) (7.5 min), 0.235 (inactive) (15 min) and 1.42 (30 min).

B24: HC422 (peptide)
chain: CAGAPTYSWGAGNASASA
Turning to B24, the “furin cleavage Z-score” value was -0.832 (inactive) (7.5 min), -0.574 (inactive) (15 min) and -0.69 (inactive) (30 min).

B25: HC2468 (peptide)
chain: CAWTPCSAHLAGNASASA
For B25, the “furin cleavage Z-score” value is, setting by setting: (7.5 min) -0.238 (inactive); (15 min) 0.336 (inactive); (30 min) -1.23 (inactive).

B26: HC1737 (peptide)
chain: CAMEECSSHLAGNASASA
Consider B26, for which the “furin cleavage Z-score” value is, setting by setting: (7.5 min) -0.244 (inactive); (15 min) 0.0684 (inactive); (30 min) 0.567 (inactive).

B27: HC2520 (peptide)
chain: CASTCCSAHLAGNASASA
In the case of B27, the “furin cleavage Z-score” value is -0.141 (inactive) (7.5 min), 0.556 (inactive) (15 min) and -0.184 (inactive) (30 min).

B28: FS-2077 (peptide)
chain: CARRRREYWQAGNASASA
Turning to B28, the “furin cleavage Z-score” value reads like this: (7.5 min) 1.57; (15 min) 2.17; (30 min) 5.41 (active).

B29: FS-2375 (peptide)
chain: CARRRRNVHDAGNASASA
On to B29, for which the “furin cleavage Z-score” value by setting is: (7.5 min) 4.94 (active); (15 min) 5.47 (active); (30 min) 4.66 (active).

B30: FS-1482 (peptide)
chain: CARRRRFSRTAGNASASA
For the sequence B30, the “furin cleavage Z-score” value (7.5 min) is 12.1 (active), the “furin cleavage Z-score” value (15 min) is 11.9 (active) and the “furin cleavage Z-score” value (30 min) was 9.62 (active).

B31: FS-2452 (peptide)
chain: CARRRREAPKAGNASASA
B31: the “furin cleavage Z-score” value by setting is: (7.5 min) 10.9 (active); (15 min) 12.3 (active); (30 min) 8.72 (active).

B32: FS-2127 (peptide)
chain: CARACRLVHDAGNASASA
Turning to B32, the “furin cleavage Z-score” value is -0.975 (inactive) (7.5 min), -0.538 (inactive) (15 min) and -0.874 (inactive) (30 min).

B33: FS-3167 (peptide)
chain: CARRRRLLQQAGNASASA
Regarding B33, the “furin cleavage Z-score” value runs as follows: (7.5 min) -0.397 (inactive); (15 min) -0.514 (inactive); (30 min) -0.168 (inactive).

B34: HC267 (peptide)
chain: CAVYEAADAIAGNASASA
For B34, the “furin cleavage Z-score” value runs as follows: (7.5 min) -0.0143 (inactive); (15 min) -0.395 (inactive); (30 min) -0.118 (inactive).

B35: HC1477 (peptide)
chain: CATPMGFSYDAGNASASA
Consider B35, for which the “furin cleavage Z-score” value reads like this: (7.5 min) -1.01 (inactive); (15 min) -0.454 (inactive); (30 min) -1.57 (inactive).

B36: FS-2373 (peptide)
chain: CARRRREGGAAGNASASA
Take B36: the “furin cleavage Z-score” value is -0.0204 (inactive) (7.5 min), 0.649 (inactive) (15 min) and 0.0983 (inactive) (30 min).

B37: FS-1566 (peptide)
chain: CARRRRFERAAGNASASA
Take B37: the “furin cleavage Z-score” value runs as follows: (7.5 min) 10.7 (active); (15 min) 10.7 (active); (30 min) 8.07 (active).

B38: FS-197 (peptide)
chain: CASSVRPAREAGNASASA
Take B38: the “furin cleavage Z-score” value was 5.98 (active) (7.5 min), 7.51 (active) (15 min) and 5.17 (active) (30 min).

B39: FS-1210 (peptide)
chain: CAHPLRPAREAGNASASA
For the sequence B39, the “furin cleavage Z-score” value (7.5 min) was 5.83 (active), the “furin cleavage Z-score” value (15 min) is 7.36 (active) and the “furin cleavage Z-score” value (30 min) is 6.09 (active).

B40: HC2043 (peptide)
chain: CAVVCCSASYAGNASASA
With B40, the “furin cleavage Z-score” value reads like this: (7.5 min) 0.0516 (inactive); (15 min) 0.0797 (inactive); (30 min) 0.0526 (inactive).

B41: HC642 (peptide)
chain: CAGLRDLAVAAGNASASA
Regarding B41, the “furin cleavage Z-score” value (7.5 min) worked out at 1.12, the “furin cleavage Z-score” value (15 min) was -0.299 (inactive) and the “furin cleavage Z-score” value (30 min) is -1.6 (inactive).

B42: FS-2391 (peptide)
chain: CALEKRSVGCAGNASASA
Consider B42, for which the “furin cleavage Z-score” value is, setting by setting: (7.5 min) -0.325 (inactive); (15 min) -2.06 (inactive); (30 min) -0.0695 (inactive).

B43: FS-1000 (peptide)
chain: CAGLRRQKRDAGNASASA
With B43, the “furin cleavage Z-score” value is 12.6 (active) (7.5 min), 12.8 (active) (15 min) and 9.7 (active) (30 min).

B44: FS-463 (peptide)
chain: CAMSARRARDAGNASASA
Take B44: the “furin cleavage Z-score” value reads like this: (7.5 min) 9.65 (active); (15 min) 10.9 (active); (30 min) 7.88 (active).

B45: FS-278 (peptide)
chain: CANPARVCRDAGNASASA
Turning to B45, the “furin cleavage Z-score” value reads like this: (7.5 min) 6.13 (active); (15 min) 5.66 (active); (30 min) 4.1 (active).

B46: FS-926 (peptide)
chain: CAELGRPARDAGNASASA
B46: the “furin cleavage Z-score” value (7.5 min) is 0.0348 (inactive), the “furin cleavage Z-score” value (15 min) is -0.0349 (inactive) and the “furin cleavage Z-score” value (30 min) is -0.833 (inactive).

B47: FS-946 (peptide)
chain: CANPARDDRSAGNASASA
In the case of B47, the “furin cleavage Z-score” value runs as follows: (7.5 min) 1.25; (15 min) 0.0847 (inactive); (30 min) -1.86 (inactive).

B48: HC1082 (peptide)
chain: CAGLGKVLIDAGNASASA
With B48, the “furin cleavage Z-score” value is -0.199 (inactive) (7.5 min), -0.846 (inactive) (15 min) and -0.271 (inactive) (30 min).

B49: FS-1639 (peptide)
chain: CALEKRQKRDAGNASASA
With B49, the “furin cleavage Z-score” value is, setting by setting: (7.5 min) 14.8 (active); (15 min) 13.5 (active); (30 min) 11.4 (active).

The values above are taken from the supplement of paper PMC3545927.
